From PubChem BioAssay AID1159580 (chemical genetic matrix, 2015)
Values joined by “and” are separate entries in the source; they are usually repeats but may differ in a detail not shown here. Equal entries are not always repeated. Screen size: about 5,500 compounds; about 2,000 (36%) were called active. About 18% were inconclusive and are not listed. Rule as the data show it: active = normalized growth mostly below about 0.91 (no sharp cut-off); inconclusive = no clear call, values can overlap the other calls; inactive = mostly above about 0.92. The list shows a part of the results.

Experiment: chemical genetic growth profiling, strain panel (AID 1159580);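 also: tested at 20 µM; growth read once vehicle control cultures reached saturation at 30 °C; 1 = growth at the plate median or of vehicle wells; lower values mean less growth of the strain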
Settings: S. cerevisiae deletion strains, growth OD

Measured: normalized growth

CC(=O)O[C@H]1C[C@@H](OC(C)=O)C(C)(C)C2C[C@@H](O)[C@]3(C)C(CC[C@@]4(C)[C@H](c5ccoc5)OC(=O)[C@H]5O[C@]543)[C@]21C (stereo partly specified)
inactive: locus YAL021C, strain ccr4, hits give low values 1.05 | locus YAL026C, strain drs2, hits give low values 0.985 | locus YAL030W, strain snc1, hits give low values 0.995 | locus YBL061C, strain skt5, hits give low values 0.992 | locus YBR009C, strain hhf1, hits give low values 1 | locus YBR021W, strain FUR4, hits give low values 1.01 | locus YBR023C, strain chs3, hits give low values 1 | locus YBR171W, strain sec66, hits give low values 0.96 | locus YBR229C, strain ROT2, hits give low values 0.947 | locus YBR231C, strain swc5, hits give low values 0.977 | locus YBR279W, strain paf1, hits give low values 0.996 | locus YCL011C, strain gbp2, hits give low values 0.996 | locus YCL016C, strain dcc1, hits give low values 1.03 | locus YCL029C, strain bik1, hits give low values 0.971 | locus YCL069W, strain vba3, hits give low values 0.969 | locus YCR088W, strain abp1, hits give low values 0.983 | locus YDL005C, strain med2, hits give low values 1.01 | locus YDL035C, strain GPR1, hits give low values 0.965 | locus YDL040C, strain nat1, hits give low values 0.976 | locus YDL074C, strain BRE1, hits give low values 0.939 | locus YDL101C, strain DUN1, hits give low values 0.992 | locus YDL185W, strain tfp1, hits give low values 0.956 | locus YDL192W, strain arf1, hits give low values 0.977 | locus YDR001C, strain nth1, hits give low values 0.989 | locus YDR069C, strain doa4, hits give low values 0.981 | locus YDR101C, strain arx1, hits give low values 0.954 | locus YDR137W, strain rgp1, hits give low values 0.987 | locus YDR159W, strain sac3, hits give low values 0.936 | locus YDR162C, strain NBP2, hits give low values 0.948 | locus YDR195W, strain ref2 0.935 | locus YDR297W, strain sur2, hits give low values 0.992 | locus YDR318W, strain mcm21, hits give low values 0.982 | locus YDR334W, strain swr1, hits give low values 0.993 | locus YDR335W, strain msn5, hits give low values 0.99 | locus YDR388W, hits give low values 0.99 | locus YDR392W, strain spt3, hits give low values 0.966 | locus YDR502C, strain sam2, hits give low values 0.996 | locus YEL003W, strain gim4, hits give low values 0.977 | locus YEL037C, strain rad23, hits give low values 0.989 | locus YEL061C, strain CIN8 (second series), hits give low values 0.982 | locus YER015W, strain faa2, hits give low values 0.997 | locus YER016W, strain bim1, hits give low values 0.977 | locus YER110C, hits give low values 0.966 | locus YER111C, strain swi4, hits give low values 0.975 | locus YER155C, strain BEM2 (second series), hits give low values 1.02 | locus YER155C, strain BEM2, hits give low values 1.02 | locus YER167W, strain BCK2, hits give low values 0.995 | locus YFR010W, strain ubp6, hits give low values 0.963 | locus YGL078C, strain dbp3, hits give low values 0.978 | locus YGL086W, strain mad1, hits give low values 0.997 | locus YGL167C, strain pmr1, hits give low values 1 | locus YGL173C, strain kem1, hits give low values 0.962 | locus YGL227W, strain vid30, hits give low values 0.986 | locus YGL240W, strain doc1, hits give low values 0.973 | locus YGL248W, strain PDE1, hits give low values 0.97 | locus YGR078C, strain PAC10, hits give low values 1.01 | locus YGR135W, strain pre9, hits give low values 1.04 | locus YGR252W, strain gcn5, hits give low values 0.941 | locus YHR013C, strain ard1, hits give low values 0.997 | locus YHR027C, strain rpn1, hits give low values 0.986 | locus YHR030C, strain SLT2, hits give low values 0.982 | locus YHR079C, strain IRE1 (second series), hits give low values 0.986 | locus YHR079C, strain IRE1, hits give low values 0.999 | locus YHR094C, strain hxt1, hits give low values 0.975 | locus YHR129C, strain ARP1, hits give low values 0.988 | locus YHR142W, strain chs7, hits give low values 0.977 | locus YHR200W, strain rpn10, hits give low values 0.979 | locus YIL066C, strain RNR3, hits give low values 0.935 | locus YIL073C, strain SPO22, hits give low values 0.893 | locus YIL125W, strain kgd1, hits give low values 0.989 | locus YIR030C, strain dcg1, hits give low values 0.989 | locus YJL092W, strain hpr5, hits give low values 0.99 | locus YJL095W, strain BCK1 (second series), hits give low values 0.973 | locus YJL095W, strain BCK1, hits give low values 1.03 and 0.979 | locus YJL115W, strain asf1, hits give low values 0.996 | locus YJL129C, strain trk1, hits give low values 0.96 | locus YJL134W, strain LCB3, hits give low values 0.977 | locus YJL154C, strain vps35, hits give low values 0.995 | locus YJL164C, strain tpk1, hits give low values 1.01 | locus YJL166W, strain qcr8, hits give low values 0.955 | locus YJL168C, strain set2, hits give low values 0.995 | locus YJL187C, strain SWE1 (second series), hits give low values 1.01 | locus YJR043C, strain POL32, hits give low values 0.942 | locus YJR066W, strain TOR1, hits give low values 0.935 | locus YKL009W, strain mrt4, hits give low values 0.955 | locus YKL068W, hits give low values 0.969 | locus YKL085W, strain MDH1 (second series), hits give low values 0.987 | locus YKL085W, strain MDH1, hits give low values 0.987 | locus YKL160W, strain elf1, hits give low values 1.04 | locus YKL190W, strain CNB1, hits give low values 0.996 | locus YKR001C, strain vps1, hits give low values 0.978 | locus YKR026C, strain gcn3, hits give low values 1.05 | locus YKR091W, strain srl3, hits give low values 1 | locus YLL001W, strain dnm1, hits give low values 0.971 | locus YLL026W, hits give low values 0.994 | locus YLL041C, strain sdh2, hits give low values 0.989 | locus YLR027C, strain aat2, hits give low values 1.01 | locus YLR039C, strain RIC1, hits give low values 0.97 | locus YLR058C, strain SHM2, hits give low values 0.973 | locus YLR102C, strain apc9, hits give low values 0.973 | locus YLR113W, strain HOG1, hits give low values 1.02 | locus YLR221C, strain rsa3, hits give low values 0.969 | locus YLR258W, strain gsy2, hits give low values 0.992 | locus YLR262C, strain YPT6 (second series), hits give low values 0.985 | locus YLR268W, strain sec22, hits give low values 0.954 | locus YLR320W, strain mms22, hits give low values 0.978 | locus YLR330W, strain CHS5, hits give low values 0.992 | locus YLR342W, strain FKS1, hits give low values 1.01 | locus YLR357W, strain rsc2, hits give low values 1.04 | locus YLR370C, strain arc18, hits give low values 0.973 | locus YLR371W, strain rom2, hits give low values 0.986 | locus YLR384C, strain iki3, hits give low values 0.971 | locus YLR418C, strain cdc73, hits give low values 0.976 | locus YML016C, strain PPZ1, hits give low values 0.969 | locus YML032C, strain rad52, hits give low values 0.952 | locus YML120C, strain ndi1, hits give low values 1.01 | locus YML124C, strain tub3, hits give low values 0.992 | locus YMR058W, strain fet3, hits give low values 0.999 | locus YMR078C, strain ctf18, hits give low values 0.971 | locus YMR125W, strain sto1, hits give low values 1.01 | locus YMR129W, hits give low values 0.987 | locus YMR205C, strain PFK2, hits give low values 1.05 | locus YMR223W, strain ubp8, hits give low values 0.978 | locus YMR231W, strain pep5, hits give low values 0.971 | locus YMR307W, strain GAS1, hits give low values 1.01 | locus YNL067W, strain RPL9B, hits give low values 1.03 | locus YNL071W, strain lat1, hits give low values 0.984 | locus YNL128W, strain TEP1, hits give low values 0.954 | locus YNL153C, strain GIM3, hits give low values 1.01 | locus YNL183C, strain NPR1, hits give low values 0.944 | locus YNL209W, strain ssb2, hits give low values 0.999 | locus YNL233W, strain BNI4, hits give low values 1.02 | locus YNL248C, strain rpa49, hits give low values 0.962 | locus YNL250W, strain rad50, hits give low values 0.982 | locus YNL271C, strain bni1, hits give low values 0.983 | locus YNL298W, strain CLA4, hits give low values 0.993 | locus YNL307C, strain MCK1, hits give low values 0.99 | locus YNL322C, strain KRE1 (second series), hits give low values 0.987 | locus YNL322C, strain KRE1, hits give low values 0.987 | locus YNR049C, strain mso1, hits give low values 0.991 | locus YNR052C, strain pop2, hits give low values 0.999 | locus YOL006C, strain TOP1, hits give low values 0.955 | locus YOL012C, strain htz1 1.02 | locus YOL147C, strain pex11, hits give low values 0.998 | locus YOR001W, strain rrp6, hits give low values 0.935 | locus YOR061W, strain CKA2, hits give low values 0.967 | locus YOR069W, strain VPS5, hits give low values 1 | locus YOR070C, strain gyp1, hits give low values 1.02 | locus YOR080W, strain dia2, hits give low values 0.98 | locus YOR083W, strain WHI5, hits give low values 1.04 | locus YOR106W, strain vam3, hits give low values 1.02 | locus YOR136W, strain idh2, hits give low values 0.971 | locus YOR144C, strain elg1, hits give low values 0.964 | locus YOR184W, strain ser1, hits give low values 0.95 | locus YOR231W, strain MKK1, hits give low values 0.982 | locus YOR265W, strain rbl2, hits give low values 1.01 | locus YOR270C, strain vph1, hits give low values 0.841 | locus YOR290C, strain snf2, hits give low values 1.03 | locus YOR316C, strain cot1, hits give low values 0.989 | locus YPL051W, strain arl3, hits give low values 0.979 | locus YPL078C, strain atp4, hits give low values 1.02 | locus YPL106C, strain sse1, hits give low values 1.02 | locus YPL240C, strain hsp82, hits give low values 0.984 | locus YPL241C, strain CIN2, hits give low values 0.985 | locus YPL256C, strain CLN2, hits give low values 0.993 | locus YPR119W, strain clb2, hits give low values 0.998 | locus YPR141C, strain kar3, hits give low values 0.983 | locus YPR163C, strain tif3, hits give low values 0.986 | locus YPR167C, strain met16, hits give low values 0.988 | strain wtn01, hits give low values 0.972
active: locus YGL253W, strain hxk2, hits give low values 0.897
